In PubChem BioAssay (NCATS):
Results filed as inconclusive are left out. Calls of active or inactive are those of the source. Calls come from the whole dose curve; as a rule, active = well fitted inhibition curve with a large enough effect; inconclusive = small, poorly fitted or top-dose-only effect; inactive = flat fitted curve, though single readings scatter.

The compounds below were run against Calcium and integrin-binding protein 1 (Homo sapiens) (UniProt Q99828) (assay: Primary qHTS for Identification of Calcium Integrin Binding Protein 1 (CIB1) Competitor (AID 1508620; note: top concentration of the series differs between compounds)). Conditions: CIB1-GST / FITC-alphaIIb peptide fluorescence polarization; series mostly up to 114 µM; activity change, negative = inhibition: at the top concentration.
Sequence of Calcium and integrin-binding protein 1 (Homo sapiens) (Q99828 whole entry, looked up): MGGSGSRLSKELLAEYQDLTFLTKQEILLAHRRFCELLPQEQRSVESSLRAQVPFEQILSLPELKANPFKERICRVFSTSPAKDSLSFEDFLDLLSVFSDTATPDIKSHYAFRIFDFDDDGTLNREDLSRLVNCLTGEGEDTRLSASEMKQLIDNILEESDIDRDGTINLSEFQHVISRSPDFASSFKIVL
Summary of the method: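 Fluorescence polarization competition: GST-tagged CIB1 (1 uM final) preincubated with compound 15 min at room temperature, then FITC-labelled alphaIIb peptide (100 nM final) added. After 15 min at room temperature, polarization read at Ex 480/Em 540.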
% is set by controls: 0 for no effect and ±100 for the full control effect.

| Compound | activity change, negative = inhibition |
| --- | --- |
| Cc1cc(C)nc(NC(=S)N2CCN(c3cc(C#N)cc(C#N)c3)CC2)c1 | 0.406% (inactive) |
| COc1cc(O)c(C(CC(=O)N2CCC(Cc3ccccc3)CC2)c2ccc(OC)c(OC)c2)c(OC)c1 (centres undefined) | 4.43% [at 228 µM] (inactive) |
| COc1ccc(C2Nc3ccccc3C(=O)N2Cc2ccco2)cc1COc1c(C)cc(NC(C)=O)cc1C (centres undefined) | -7.34% (inactive) |
| Cc1ccc(OCCn2c(CCNC(=O)Cc3ccccc3)nc3ccccc32)cc1 | 26.5% (inactive) |
| Cc1cc(-c2nnc3n2CCCCCCC3)c(C)n1-c1ccccc1 | 3.25% (inactive) |
| O=S(=O)(NC1CCN(S(=O)(=O)c2c(F)cccc2F)C1)c1ccc2c(c1)OCCO2 (centres undefined) | -2.43% (inactive) |
| Nc1cccc(-c2ccc(NC(=O)c3cccs3)cn2)c1 | -3.82% (inactive) |
| CNC(=O)c1cnn2c(C)cc(C)nc12 | -1.46% (inactive) |
| Cc1ccc2nc3sc(C(=O)N4CCOCC4)cc3cc2c1 | -2.35% (inactive) |
| CCN(CC)c1ccc(NC(=O)Nc2ccc(C(C)=O)cc2)cc1 | -7.76% (inactive) |
| O=C(Cc1ccccc1)Nc1sc2c(c1C(=O)Nc1ccc(Cl)cc1)CCOC2 | 5.34% (inactive) |
| O=C(c1c(F)cccc1F)N1CCN(S(=O)(=O)c2ccc3c(c2)OCCO3)CC1 | 1.02% (inactive) |
| O=C1c2ccccc2C(=O)N1c1cccc(=O)[nH]1 | 1.08% (inactive) |
| COc1ccc(C2Nc3ccccc3C(=O)N2Cc2ccco2)cc1COc1ccc(N)cc1 (centres undefined) | -18.7% (inactive) |
| Fc1ccc(Nc2nc(-c3ccnc(C(F)(F)F)c3)nc3ccccc23)cc1F | 0.738% (inactive) |
| CC(C)(C)OC(=O)N1CCN(c2ccc(NCc3ccoc3-c3ccc(C#N)cc3)cc2)CC1 | 3.7% (inactive) |
| Cn1ccc2cc(-c3csc(N4CCC(C(N)=O)CC4)n3)ccc21 | 2.24% (inactive) |
| O=C(O)c1ccc2c(c1)C(=O)N([C@H](Cc1ccc(O)cc1)C(=O)O)C2=O | -0.01% (inactive) |
| Cc1cc2c(s1)c1cnn(Cc3ccc(F)cc3)c(=O)c1n2C | 5.77% (inactive) |
| COc1cccc(CNc2ccc(S(=O)(=O)Nc3nc(C)cs3)cc2)c1O | -8.75% (inactive) |

| Compound | activity change, negative = inhibition |
| --- | --- |
| Cc1cc(C)n2ncc(C(=O)Nc3ccncc3)c2n1 | 3.09% (inactive) |
| C[C@H](NC(c1ccc(F)cc1)c1ccc2cccnc2c1O)c1ccccc1 (some centres undefined) | -2.06% (inactive) |
| O=S1(=O)N=C(Oc2ccc(-c3ccccc3)cc2)c2ccccc21 | -1.84% (inactive) |
| Cc1cc(C)nc(NC(=S)N2CCN(c3cncs3)CC2)c1 | -11.2% (inactive) |
| O=C1CCc2cc(S(=O)(=O)Nc3cccc4ccccc34)ccc2N1 | -0.814% (inactive) |
| COc1cccc(C2=Nn3c(nnc3-c3ccccc3O)SC2)c1 | 3.5% (inactive) |
| O=C(NC1CCCc2c1cnn2-c1ccc(F)cc1F)c1ccncc1 (centres undefined) | 3.27% (inactive) |
| Cc1cccc(C[C@H](C(=O)O)N2C(=O)c3ccc(C(=O)O)cc3C2=O)c1 | 1.27% (inactive) |
| Cc1cc2c(s1)c1cnn(Cc3c(F)c(F)c(C(F)(F)F)c(F)c3F)c(=O)c1n2C | -0.933% (inactive) |
| O=C(NCc1ccc(Cl)c(Cl)c1)Nc1nnc(-c2ccncc2)s1 | 56.5% (inactive) |
| O=S(=O)(c1cccc(Cl)c1)N1CCN(S(=O)(=O)c2ccc3c(c2)OCCO3)CC1 | 2.38% (inactive) |
| O=S1(=O)N=C(Oc2ccc(Br)cc2)c2ccccc21 | -2.85% (inactive) |
| CCCCN1C(=O)c2ccccc2NC1c1ccc(OC)c(COc2c(C)cc(NC(C)=O)cc2C)c1 (centres undefined) | 1.72% (inactive) |
| O=C(c1ccccc1)N1CCN(c2nc(-c3ccc(Br)cc3)cs2)CC1 | 3.47% (inactive) |
| O=C(c1ccccc1O)N(Cc1ccccc1)Cc1ccccc1 | -1.67% (inactive) |
| CC(=O)Nc1sc2c(c1-c1ccc(Cl)cc1)CCNC2 | 5.04% (inactive) |
| CC(C)(C)OC(=O)N1CCN(c2ccc(NCc3cncc(-c4ccc(C#N)cc4)c3)cc2)CC1 | -5.96% (inactive) |
| COc1ccc(C2Nc3ccccc3C(=O)N2Cc2cccnc2)cc1COc1c(C)cc(NC(C)=O)cc1C (centres undefined) | 2.45% (inactive) |
| CC(=O)Nc1sc2c(c1Br)CCNC2 | 0.502% (inactive) |
